Screening results (PubChem BioAssay)
Rows were chosen to be rich in hits. Some 6.8% of all compounds tested hit in one or more screens of this group.
A340 absorber: compound light absorbance at 340 nm, profiling panel, artefact control, biochemical, MLSMR library, data from PS, PMK, MK assays. compound absorbance at 340 nm, fold over control. fold change at 10 µM. 65,000 tested, under 10 active. AID 708, 2007;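 active = at 10 µM dose, initial 340 nm absorbance at least 2 fold that of control wells; inactive = change under 2 fold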;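 note: initial absorbance extrapolated from kinetic A340 decline of NADH oxidation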
NADH coupling: inhibitors of PK/LDH coupling enzymes, profiling panel, artefact control, biochemical, MLSMR library | coupled PK/LDH NADH assays, four targets | IC50, µM (doses to about 10 µM), without a hit: top-dose inhibition | hit rate 0.02% among 65,000;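 active = single-dose screening hits from any of four coupled enzyme assays that gave an IC50 when retested across doses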;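 note: the DPM-DC format reads NADH fluorescence rather than 340 nm absorbance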
MK inhibit: S. pneumoniae MK inhibitors, primary screen, biochemical, PK/LDH-coupled NADH absorbance | purified MK, PK/LDH-coupled NADH absorbance 340 nm | inhibition, % at 10 µM | hit rate 0.48% among 65,000 | AID 555, 2006;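 active = ranked among the strongest by inhibition in the single 10 µM screen, a fixed top-ranked set picked for dose follow-up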
Spn DPM-DC inh: S. pneumoniae DPM-DC inhibitors, primary screen, biochemical, PK/LDH-coupled NADH fluorescence; purified DPM-DC; calls only at 10 µM; hit rate 0.49% among 65,000; AID 556, 2006;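 active = the 320 compounds with the highest percent inhibition in the single-dose primary screen, excluding strongly autofluorescent ones, cut at about 32% in these data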;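 note: kinetic rate of NADH fluorescence loss reporting ADP formed by the decarboxylase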
Fluor 339 460: intrinsic fluorescence of library compounds, ex339/em460 – biochemical, MLSMR library, data from DPM-DC assay, artefact control, profiling panel. compound autofluorescence, ex339/em460 nm, NADH buffer; hits give high values; 1 = no-compound wells, NADH background. fluorescence fold increase at 10 µM. hit rate 5.5% among 65,000. AID 709, 2007;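 active = at 10 µM, mean starting fluorescence two-fold or more over control wells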;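 note: signal is the first read of a kinetic run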
PMK inhibit: S. pneumoniae PMK inhibitors, primary screen, biochemical, mevalonate pathway, pilot trial included. phosphomevalonate kinase (Streptococcus pneumoniae D39). purified PMK, PK/LDH-coupled NADH absorbance 340 nm. inhibition, % at 10 µM. hit rate 0.49% among 65,000. AID 539, 2006;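 active = top-ranked compounds by inhibition in the single 10 µM screen, taking a fixed number of the strongest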;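 note: 0% = full reaction with DMSO carrier and 100% = background rate without enzyme reaction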
* hit, by the source's call; i = inactive; . = no result given; + = active, no number.

SMILES | A340 absorber | NADH coupling | MK inhibit | Spn DPM-DC inh | Fluor 339 460 | PMK inhibit
C=C(C)CSc1nc(N)cc(=O)[nH]1 | 0.97 | 4.0% | 4.0 | i | 1.06 | 5.0
Cc1cc(NC(=O)c2cc(-c3cccs3)nc3ccccc23)no1 | 1.11 | 5.0% | 5.0 | . | 2.05* | 4.0
CCCCOC(=O)c1ccc(NC(=O)c2cnc3n(c2=O)CCS3)cc1 | 1.07 | 5.0% | 2.0 | i | 2* | 10.0
Cc1cccn2c(=O)c3cc(C(=O)N4CCCc5ccccc54)n(C)c3nc12 | 1.02 | 2.0% | 2.0 | i | 1.33 | 12.0
Cc1ccc2cc(COC(=O)c3ccncc3)c(=O)[nH]c2c1 | 1.08 | 11.0% | 7.0 | i | 1.17 | 4.0
N#CC1=C(N)N(c2ccccc2)C(c2ccccc2)C1(C#N)C#N (centres undefined) | 1.01 | 6.0% | 5.0 | i | 1.79 | 5.0
COc1ccc(-c2c(C)oc3c(CN4CCCCC4C)c(O)ccc3c2=O)cc1OC (centres undefined) | 1.11 | 5.0% | 2.0 | . | 2.21* | 7.0
CCOc1ccccc1-c1nc(C(N)=O)c2[nH]c(=O)n(-c3cccc(C)c3)c2n1 | 1.05 | 10.0% | 0.0 | i | 2.53* | 10.0
O=c1oc2c3c4c(cc2c(C(F)(F)F)c1CCN1CCOCC1)CCCN4CCC3 | 1.03 | 4.0% | 0.0 | i | 1.12 | 4.0
O=C(NCc1ccccc1F)C1CCCN1C(=O)NCc1ccccc1 (centres undefined) | 1 | 7.0% | 6.0 | i | 1.03 | 15.0
CC(CN1CCCCC1)OC(=O)c1ccc(Cl)cc1 (centres undefined) | 1.02 | 3.0% | 9.0 | i | 1.09 | 1.0
COc1ccc(OC)c2c1CCC2=O | 1.03 | 4.0% | 8.0 | . | 2.31* | 0.0
CCN(CCCNC(=O)C1CCN(S(=O)(=O)c2cnc[nH]2)CC1)c1cccc(C)c1 | 0.97 | 11.0% | 9.0 | i | 1.02 | 23.0
CN(C)S(=O)(=O)c1cccc(C(=O)C2=C3SC=C(c4ccccc4)N3CC2)c1 | 1.08 | 37.0% | 10.0 | + | 1.08 | 0.0
Nc1nc(N)c2sc3nc4c(cc3c2n1)CCC4 | 1.06 | 13.0% | 4.0 | + | 3.17* | 0.0
O=C(O)c1ccc(C2CCCCC2)cn1 | 0.99 | 0.0% | 0.0 | i | 1.06 | 1.0
O=C(COC(=O)c1ccco1)NC1CCCCC1 | 1.02 | 8.0% | 0.0 | i | 1.02 | 25.0*
C=C(C)c1nc(N)nc(N)n1 | 1.02 | 2.0% | 6.0 | i | 0.99 | 0.0
CCc1cc2c(=O)c(-c3nc4ccccc4n3C)c(C)oc2c(CN2CCOCC2)c1O | 1.07 | 5.0% | 4.0 | . | 2.11* | 5.0
COc1ccc(NC(=O)Cn2cccc2)cc1Cl | 0.97 | 6.0% | 6.0 | i | 1.01 | 12.0
COC(=O)CSc1nc2cc(C)cc(C)c2cc1C#N | 1.04 | 6.0% | 0.0 | i | 1.13 | 12.0
COc1cc(NC(=O)NCc2ccncc2)cc(OC)c1OC | 1.02 | 3.0% | 1.0 | i | 1.16 | 7.0
Cc1cccc(-n2ncc(C#N)c2N)c1 | 1 | 2.0% | 8.0 | i | 1.01 | 4.0
COc1ccc2c(c1)cc(C(=O)O)n2C | 1.01 | 15.0% | 0.0 | i | 2.55* | 17.0
O=C(CSc1cccc2cccnc12)N1CCCC1 | 1.04 | 3.0% | 1.0 | . | 3.94* | 4.0
SMILES | A340 absorber | NADH coupling | MK inhibit | Spn DPM-DC inh | Fluor 339 460 | PMK inhibit
CCOc1ccc(N(C)S(=O)(=O)c2ccc3[nH]cc(C(=O)NCC4CCCO4)c(=O)c3c2)cc1 (centres undefined) | 1.04 | 1.0% | 8.0 | i | 1.13 | 0.0
N#CC1=C(O)C(c2ccccc2)n2c1nc(=O)c1ccccc12 (centres undefined) | 1.07 | 2.0% | 3.0 | . | 4.96* | 0.0
c1ccc(N2CCN(c3cnccn3)CC2)nc1 | 1.05 | 21.0% | 7.0 | + | 0.55 | 18.0
COc1ccc2[nH]c(=O)c(CN(CCO)S(=O)(=O)c3ccc4c(c3)OCCO4)cc2c1 | 0.99 | 4.0% | 10.0 | i | 2.08* | 1.0
CCN1CCN(c2cc(C)c3cc(NC(=O)c4cnccn4)ccc3n2)CC1 | 1.16 | 2.0% | 2.0 | i | 1.04 | 4.0
O=C(NCC1CCCO1)C1CCN(S(=O)(=O)c2cccc3cccnc23)CC1 (centres undefined) | 0.97 | 4.0% | 10.0 | i | 1.02 | 4.0
Cc1cc2n(n1)C(c1sccc1C)Nc1ccccc1-2 (centres undefined) | 1.01 | 3.0% | 3.0 | i | 1.82 | 2.0
Cc1cc(-c2cc(N)n(-c3ccccc3)n2)c(C)n1C1CCCC1 | 1.07 | 2.0% | 0.0 | i | 1.15 | 5.0
C#CCSc1nc(-c2cccs2)ccc1C#N | 1.04 | 2.0% | 2.0 | i | 1.85 | 14.0
CCN(C(=O)c1cc2cc(OC)ccc2oc1=O)c1ccccc1 | 1.05 | 7.0% | 7.0 | i | 1.35 | 10.0
Cn1c(N)c(C(=O)c2cc(-c3ccccn3)nc3ccccc23)c(=O)[nH]c1=O | 1.05 | 10.0% | 4.0 | i | 1.02 | 22.0
CSc1nn(CCc2ccncc2)c(=S)s1 | 1.06 | 1.0% | 2.0 | i | 1.07 | 1.0
CCOc1ccccc1NC(=O)CCSc1nc2n[nH]c(C)c2c(=N)n1-c1ccccc1Cl | 1.01 | 13.0% | 8.0 | i | 1.31 | 21.0
CCOC(=O)c1[nH]c2ccc(OC)cc2c1NC(=O)CN1CCSCC1 | 1.07 | 12.0% | 10.0 | . | 3.89* | 14.0
O=C1NC(c2ccccn2)Nc2sc3c(c21)CCC3 (centres undefined) | 1.05 | 5.0% | 6.0 | i | 1.4 | 9.0
Cc1ccc2cc(-c3noc(C4CCCO4)n3)c(=O)[nH]c2c1 (centres undefined) | 1.09 | 0.0% | 0.0 | . | 2.21* | 0.0
Cc1ccc(CNC(=O)C2CCN(S(=O)(=O)c3c(C)noc3C)CC2)cc1 | 1 | 5.0% | + | i | 1.03 | 19.0
CCCCCC(=O)Nc1ccc2oc(-c3cccnc3)nc2c1 | 1.03 | 12.0% | 9.0 | . | 3.74* | 14.0
CC(C)NC(=O)c1cc2c(-c3ccc(Cl)cc3)nn(C)c2s1 | 1.09 | 9.0% | 5.0 | i | 1.62 | 9.0
COc1ccccc1CCn1cnc2c3cc(C)ccc3n(C)c2c1=O | 1.01 | 8.0% | 4.0 | i | 3.3* | 0.0
COc1cccc2c(=O)c3c(cnn3C)n(C)c12 | 1 | 1.0% | 0.0 | . | 2.51* | 0.0
CCOC(=O)N1CCC(NC(=O)c2cccc3c2C(=O)N(Cc2cccnc2)C3)CC1 | 0.98 | 8.0% | 8.0 | i | 1.14 | 15.0
CC1(C)CC(=O)C(C=NCCN2CCN(CCc3ccccc3)CC2)=C(O)C1 | 1.02 | 3.0% | 1.0 | i | 1.08 | +
C=CCn1cnc2c(c1=O)c1nc3ccccc3nc1n2-c1ccccc1 | 1.08 | 13.0% | 0.0 | i | 2.43* | 13.0
